# Laboratory results taken from PubChem BioAssay (NCI).
# Values joined by “and” are separate entries in the source; they are usually repeats but may differ in a detail not shown here. Identical values can stand only once. The panel holds about 83,000 compounds, 20% with a hit somewhere; the sample as a whole holds those more often.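 The test compound was applied at a single concentration to cells in 96-well plates for 48 hours, and percent growth was recorded.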 Active and inactive are the calls of the source. Rule for the calls: active = growth percent below 10; inactive = the rest.
# System: MDA-MB-468 breast
# Experiment: NCI-60 one-dose screen, 48 h (100 = growth as untreated, 0 = no growth, -100 = all killed)
# Details: 10 µM unless noted
row,Compound,growth
1,Cc1ccc(Cl)cc1NC(=O)N(C)CCO,132% (inactive)
2,O=C(Nc1ccc(F)cc1)Nc1ccc(Br)c(C(F)(F)F)c1,-5.88% (active)
3,N#CC1=C(N)Oc2c(c(N)nn2-c2ccccc2)C1c1ccc(Cl)cc1Cl (centres undefined),129% (inactive)
4,CCO/C=N/C1=C(C#N)C(c2ccc(Cl)cc2)c2sc3c(F)cccc3c2O1 (centres undefined),54.3% (inactive)
5,C=C1C(=O)O[C@H]2[C@H]1CC/C(COC(=O)CCCC(=O)OC/C1=C/CC[C@@]3(C)O[C@H]3[C@H]3OC(=O)C(=C)[C@@H]3CC1)=C\CC[C@@]1(C)O[C@@H]21,-19.1% (active)
6,Cc1nc2c(nnn2-c2ccccc2)c2nc(-c3ccccc3)oc(=O)c12,110% (inactive)
7,O=C1NC(=C(Cl)Cl)/C(=N/S(=O)(=O)N2CCC(C3(C(F)(F)F)N=N3)CC2)N1,32.7% (inactive)
8,C=CCn1c(SCC(=O)c2ccccc2)nnc1-c1c[nH]c2ccccc12,87.7% (inactive)
9,CC12CCCC(CC(=O)c3[nH]c4ccccc4c31)C2 (centres undefined),-47.5% (active)
10,C=C1C[C@H](O)[C@H](Br)C(C)(C)[C@@]12CCC(C)=C(Cl)C2,-28.3% (active)
11,Cc1cc(N(CCCNc2ccnc3cc(Cl)ccc23)Cc2cccs2)nc(Cl)n1,1.63% (active)
12,CCCCCCCCCCCCCC,110% (inactive)
13,C=C(C)[C@@H]1CC[C@]2(C(=O)n3ccnc3)CC[C@]3(C)[C@H](CC[C@@H]4[C@@]5(C)CCCNC(C)(C)[C@@H]5CC[C@]43C)[C@@H]12,-11.1% (active)
14,Cn1c2ccc(Br)cc2c2c3c(c4c5ccccc5[nH]c4c21)C(=O)N(O)C3=O,-52.5% (active)
15,N#CC(C#N)=Cc1cc2ccccc2nc1Oc1ccc(C(F)(F)F)cc1,86.1% (inactive)
16,CN1C(=O)C(N=Nc2ccc([N+](=O)[O-])cc2)SC1=S (centres undefined),84.6% (inactive) and 85.1% (inactive)
17,CCn1cnc(C[C@H](NC(=O)[C@H](CCCCNC(=O)Nc2cc(C(F)(F)F)cc(C(F)(F)F)c2)NC(=O)Nc2cc(C(F)(F)F)cc(C(F)(F)F)c2)C(=O)OC)c1,-21% [100 µM] (active)
18,CCOC(=O)c1sc(NC(=O)COc2cccc(/C=C3\Cc4ccc(Cl)cc4C3=O)c2)nc1C,118% (inactive)
19,[2H]c1nc(=Nc2cc(NC(=O)C=C)c(N(C)CCN(C)C)cc2OC)[nH]c(-c2cn(C([2H])([2H])[2H])c3ccccc23)c1[2H],-9.46% (active)
20,CC(=O)/C(=C/c1ccc([N+](=O)[O-])cc1)C(=O)c1ccccc1,114% (inactive)

row,Compound,growth
1,N#Cc1cccc(-c2ccc3c(c2)NC(=O)/C3=C\c2ccc[nH]2)c1,-20.1% (active)
2,COc1cc(/C=N/NC(=O)c2cnn3c2NC(c2ccccc2)C3)cc(OC)c1OC (centres undefined),62.8% (inactive)
3,COc1cc(-c2cc(/C=C3\C(=O)Nc4cc(Cl)ccc43)[nH]n2)cc(OC)c1OC,58.3% (inactive)
4,Cc1ccccc1NS(=O)(=O)c1cccc(C(=O)Nc2ccc(Br)cc2)c1,-2.56% [25 µM] (active)
5,COc1cc(C2CC(c3ccc(Cl)cc3)=NN2c2ccc(Cl)cc2)cc(OC)c1OC (centres undefined),100% (inactive)
6,O=C(CN1CCN(c2cc3c(cc2F)c(=O)c(C(=O)O)cn3C2CC2)CC1)Nc1nc(-c2ccccc2)cs1,37.4% (inactive)
7,COc1cc(NC(C)CCCNC(C)C)c2ncccc2c1OC (centres undefined),32.8% (inactive)
8,C#CCN1C(=O)/C(=c2\sc3n(c2=O)NC2C(N=3)N(CC)C(=O)N2CC)c2ccccc21 (centres undefined),10.8% (inactive)
9,CSc1nc(CC(C)C)c(C#N)c(=O)n1C,-2.71% (active)
10,O=[N+]([O-])c1ccccc1N(S(=O)(=O)c1ccccc1)S(=O)(=O)c1ccccc1,106% (inactive) and 90% (inactive)
11,COc1cc(C(=O)N2N=C(c3ccc(S(C)(=O)=O)cc3)CC2c2ccco2)cc(OC)c1OC (centres undefined),36.7% (inactive)
12,COc1ncc(-c2ccc3ncnc(Nc4cccc(Cl)c4)c3c2)cc1NS(C)(=O)=O,-43.3% (active)
13,C=CCSC(CC)(CC)C(=O)NC,99.3% (inactive)
14,Cc1onc(-c2ccccc2Cl)c1C(=O)N[C@@H]1C(=O)N2[C@@H]1SC(C)(C)[C@@H]2C(=O)O,109% (inactive)
15,Cn1cc(-c2nc(-c3c[nH]c4ccncc34)cs2)c2ccccc21,-12.2% (active)
16,COC(=O)c1ccc(CSc2nnc(-c3c(C)nc4ccc(C)cn34)o2)cc1,93.2% (inactive)
17,C[C@H](C(=O)N[C@@H](Cc1ccc(-c2ccccc2)cc1)C(=O)NC1CC(C)(C)NC(C)(C)C1)c1ccc(-c2ccccc2)c(F)c1,-65.9% (active)
18,O=C1C=CC(=O)N1CCCCCCCCCCN1C(=O)C=CC1=O,70.9% (inactive)
19,CC(=O)Nc1ccc(-c2ccc3c(c2)NC(=O)/C3=C\c2ccc[nH]2)cc1,-7.08% (active)
